IL1B secr inh = inflammasome signaling inhibition, IL-1 beta readout. actives 4.7% (n = 360,000). THP-1 LPS/ATP IL-1B secretion, AlphaLISA, 16 h; hits give low values. activity change, % at 57.5 µM; in the data active means activity change below about -50%; inconclusive means mostly about -30% to -49%
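Secreted IL-1B measured by AlphaLISA bead assay after 16 h compound exposure of THP-1 cells; compounds (final up to 57.5 uM) added 1 h before LPS (250 ng/mL) and ATP (1.25 mM) stimulation; lower signal means less secretion.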
HT1080 IDH1KD tx = toxicity to HT-1080 IDH1 knockdown cells (counter line). HT-1080 IDH1 knockdown viability, ATP luminescence, 48 h. actives 2% (n = 360,000). Potency, µM (series often up to 46.1 µM), without a hit: at the highest dose activity, negative = toxicity, actives largely listed as cytotoxic. AID 686971;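 further: potency means the concentration at half of the fitted maximal effect; 0% = DMSO wells and -100% = cell-free medium wells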
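IDH1KD HT-1080 cells, 750/well, RPMI + 5% FBS; compound pinned after 2 h settling; 48 h, 37 °C; CellTiter-Glo luminescence; % activity normalised to DMSO and no-cell wells; curves fitted, classed by r2 and efficacy.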
HT1080NT lethal = kills 2HG-producing HT-1080-NT fibrosarcoma cells | HT-1080-NT fibrosarcoma viability, CellTiter-Glo ATP luminescence, 48 h | Potency, µM (series often up to 46.1 µM), without a hit: at the top dose activity, negative = less viability, usual class: cytotoxic | actives 1.6% (n = 360,000);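 further: NT is the 2HG producing partner of a matched IDH1 knockdown line; potency means the concentration at half of the fitted maximal effect; 0% = DMSO-treated cells and -100% = media-only wells without cells; nearly all actives have a fitted effect of over 55% in size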
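A 48-hour cytotoxicity screen used HT-1080-NT cells plated 2 hours before compound delivery. ATP-based CellTiter-Glo luminescence measured viability, normalized to DMSO and no-cell controls.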
ELG1 DNA repair = inhibitors of ELG1-dependent DNA repair in HEK293T cells; HEK293T ELG1-luciferase reporter, luminescence, 16 h; DNA damage induced by 5-fluorouridine; Potency, µM (top dose mostly 46.1 µM), for the others: at the highest dose activity change, negative = inhibition, hits mostly inhibitors; actives 2.3% (n = 330,000); AID 504467; further: potency means the concentration at half of the fitted maximal effect; nearly all actives have a fitted effect of over 55% in size
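5-Fluorouridine DNA damage + compound/DMSO, 2,000 cells/well, 16 h, 37 °C/5% CO2. ONE-Glo, 30 min RT, luminescence. Readout = decrease in reporter signal.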
TDP1 cell CPT = DT40-hTDP1 cell growth loss with CPT; actives 12% (n = 420,000); AID 686979; Potency, µM (doses to about 46.2 µM), inactives show at the top dose activity change, negative = growth inhibition, usual class: inhibitors; chicken DT40 Tdp1-/-;hTDP1 cells + 20 nM CPT, ATP luminescence, 48 h; further: potency means the concentration at half of the fitted maximal effect; nearly all actives have a fitted effect of over 55% in size
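Chicken DT40 Tdp1-/- cells stably complemented with human TDP1 were seeded at 400 cells/well in medium containing 20 nM camptothecin, exposed to pin-transferred compounds, and grown at 37 °C for at least 48 hr. Viability was read as ATP luminescence.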
DT40 TDP1 no CPT = qHTS for Inhibitors of human tyrosyl-DNA phosphodiesterase 1 (TDP1): qHTS in cells in absence of CPT; DT40 Tdp1-/- hTDP1 cells, no CPT, ATP luminescence, 48 h; Potency, µM (series often up to 46.2 µM), without a hit: top-dose activity change, negative = growth inhibition, usual class: inhibitors; actives 15% (n = 420,000); further: potency means the concentration at half of the fitted maximal effect; nearly all actives have a fitted effect of over 55% in size
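Growth kinetics read by CellTiter-Glo luminescence after ≥48 hr at 37 °C. Cells: DT40 Tdp1-/- stably carrying human TDP1, 400 per well, compound exposure in the absence of CPT (DMSO vehicle).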
Numbers without * were called inactive; i = inactive; ? = inconclusive; . = no result shown; [ ] = remark or other dose. Compounds with a hit are over-represented: about 19% of the library has one in this group of screens. Unless noted, the call rests on the fitted dose curve; in most records, active means well fitted curve in the direction sought with a large enough effect; inconclusive means small, poorly fitted or top-dose-only effect, or another doubt; inactive means no such curve, though single readings can be large; an effect the other way counts as inactive or inconclusive. Unless noted, on the % scale 0 is the no-effect control and ±100 the full control effect.

SMILES | IL1B secr inh | HT1080 IDH1KD tx | HT1080NT lethal | ELG1 DNA repair | TDP1 cell CPT | DT40 TDP1 no CPT
CCCC#CCN1CCN(C23CC4CC(CC(C4)C2)C3)CC1 | 17 | 0% | 15% | -1% | 0% | -21%
O=C(NCc1ccncc1)c1nnc(Cc2c(F)cccc2Cl)o1 | 17 | 1% | -2% | ? | -26% | -14%
COc1cc(OC)c2c(-c3ccccc3)cc(=O)oc2c1C(CCN1CCOCC1)c1ccc(N(C)C)cc1 (stereo unspecified) | 0 | -19% | -2% | ? | 5.8µM* | 6.5µM*
CCCCN(C)S(=O)(=O)c1ccc(C(=O)Nc2nnc(-c3ccco3)o2)cc1 | 20 | ? | -21% | ? | 7.3µM* | 6.5µM*
CC(C)C[C@H]1CN=C(N(C)C)N1CCCCc1ccccc1 | ? | -4% | -13% | -4% | 5.2µM* | 2.6µM*
CN1CCCC(CNC(=O)c2cnn(-c3nccc(-c4cccs4)n3)c2C2CC2)C1 (stereo unspecified) | . | . | . | . | -9%[9.04 µM] | -16%
O=C(CSc1nnc(COc2ccccc2)o1)N1CCCCC1 | -12 | 12% | 17% | -1% | -2% | -9%
Cn1ccc2c(-c3cccnc3)cc3c(c21)C1CCC3O1 (stereo unspecified) | -20 | 16% | 18% | . | -20% | -14%
Nc1nc(SCC(=O)Nc2ccc(Cl)cc2)[nH]c(=O)c1-c1ccccc1 | 2 | -18% | -21% | -17% | -1% | -10%
COc1ccc(OC)c(NC(=O)COc2coc(CN3CCCc4ccccc43)cc2=O)c1 | 22 | ? | -16% | -17% | ? | ?
CN1CCN(C(CNS(=O)(=O)c2ccc([N+](=O)[O-])cc2)c2ccc(F)cc2)CC1 (stereo unspecified) | -4 | -7% | -3% | 0% | ? | -17%
COC(=O)[C@]1(Cc2ccccc2)N[C@H](CN(C)C(=O)Nc2ccc(F)cc2)[C@@H]2C(=O)N(Cc3ccccc3)C(=O)[C@@H]21 | -20 | -19% | -17% | ? | ? | 15µM*
N#Cc1ccc(-c2nc3ccc(Br)cn3c2Cc2cccc(F)c2)cc1 | -25 | ? | -29% | . | ? | ?
O=C(Nc1cccnc1)c1ccccc1Oc1ccccc1 | 1 | -2% | 3% | 3% | -18% | -16%
COc1cc(C#N)ccc1OCC(=O)Nc1ccc(C)c(S(=O)(=O)N2CCOCC2)c1 | -24 | -6% | -6% | ? | ? | ?
NC(=O)c1ccc[n+]([C@H]2O[C@@H](COP(=O)([O-])OP(=O)(O)OC[C@H]3O[C@@H](n4cnc5c(N)ncnc54)[C@H](O)[C@@H]3O)[C@H](O)[C@@H]2O)c1 | 48 | ? | ? | 15% | ? | ?
Cc1ccc2c(c1)c1ccc3c(c1n2C)C(=O)C=CC3=O | -3 | -1% | -12% | -26% | 0.52µM* | 0.58µM*
CCNc1ncc2nc(-c3ccc(Cl)cc3)c(=O)n(C3CC3)c2n1 | . | . | . | . | 3% | -4%
CCOC(=O)c1cccc(NC(=O)CCS(=O)(=O)c2ccc3c(c2)CC(=O)N3C)c1 | . | . | . | . | -25% | -2%
O=C(c1ccc(Cl)cc1)N1CCc2c([nH]c3ccccc23)C1C(F)(F)F (stereo unspecified) | 5 | -3% | -8% | ? | 4% | ?
COc1ccc(C(C)=O)cc1CC(=O)NC1CCCCCC1 | 2 | 4% | 5% | 2% | -19% | -23%
O=C(COc1cccc(Cl)c1)Nc1ccc(N2CCOCC2)cc1 | -21 | -10% | -5% | 0% | -22% | ?
NS(=O)(=O)c1ccc(NC(=S)N2CCN(C(=O)C3CCCO3)CC2)cc1 (stereo unspecified) | 24 | 2% | 14% | -15% | -4% | 18%
COc1ccc(NC(=O)c2ccco2)cc1NC(=O)c1ccccc1[N+](=O)[O-] | -9 | 3% | -4% | -2% | -2% | 9%
Cc1ccc2c(c1)c(/C=C/c1cc[n+](C)cc1)c(C)n2C | -63* | ? | ? | ? | 0.52µM* | 0.41µM*
SMILES | IL1B secr inh | HT1080 IDH1KD tx | HT1080NT lethal | ELG1 DNA repair | TDP1 cell CPT | DT40 TDP1 no CPT
Cc1nc2c(O)c3c(c(O)c2nc1C)C1C=CC3CC1 | 0 | 16µM* | ? | . | 0.46µM* | 0.52µM*
CCN=c1scc(C)n1/N=C/c1cc(Br)c(O)c(Br)c1 | -10 | ? | ? | ? | ? | ?
COc1ccc(CCC(=O)NC2CCCN(Cc3ccc(Cl)cc3)C2)cc1OC (stereo unspecified) | 5 | 1% | 1% | -15% | -26% | ?
O=C(OCc1cc(=O)n2nc(C3CC3)sc2n1)c1cccc(NC(=O)c2ccccc2Cl)c1 | . | . | . | . | 21µM* | 21µM*
CC(NC(=O)Nc1nnc(C(F)(F)F)s1)(C(F)(F)F)C(F)(F)F | -62* | 3.3µM* | 7.3µM* | 5.2µM* | 4.1µM* | 5.2µM*
CN(c1ccc(C(=O)NC2CCCC2)cc1)S(=O)(=O)c1ccccc1 | 5 | -10% | -2% | ? | -23% | ?
Cc1ccc(/C=N/N2C(=S)SC(C)(C)C2N(O)C(=O)Nc2ccc([N+](=O)[O-])cc2)cc1 (stereo unspecified) | -70* | -19% | -2% | -22% | ? | 18µM*
CCOc1ccc(NC(=O)NCCn2nnc3cc(S(=O)(=O)N(C)C)ccc32)cc1 | . | . | . | . | 9% | -10%
CCCCNCCOc1ccccc1-c1ccccc1 | -60* | -13% | -9% | 0% | ? | ?
O=C1c2cccc3cccc(c23)C(=O)N1CC1CCN(CC(O)COc2ccc3ccccc3c2)CC1 (stereo unspecified) | -95* | 15µM* | 18µM* | ? | 15µM* | 12µM*
O=C(c1ccoc1)N1CCN(c2cc(-c3ccccc3)nc3cc(-c4ccc(Br)cc4)nn23)CC1 | 12 | -2% | 2% | . | 12µM* | 5.8µM*
O=CNc1c(Cl)cc2c(c1Cl)Cc1cc([N+](=O)[O-])ccc1-2 | 11 | -12% | -1% | . | 12µM* | 12µM*
Cc1ccc(Cl)cc1-c1cc(C(=O)NCc2cc(C(F)(F)F)cc(C(F)(F)F)c2)[nH]n1 | ? | ? | ? | . | ? | 21µM*
CC1(OC(=O)C2CCCC2)C(=O)C=C2C=C(c3ccsc3)N(C3CCCCC3)C=C2C1=O (stereo unspecified) | -10 | -4% | 0% | -5% | 21µM* | 21µM*
CCn1c(SCC(=O)N2CCN(c3ccccc3)CC2)nc2c(c1=O)SC(C)C2 (stereo unspecified) | -16 | -4% | -2% | 23µM* | ? | 21µM*
Cc1c(C(=O)NCc2cccnc2)oc2ccc(S(=O)(=O)N3CCCCC3)cc12 | -5 | 14µM* | ? | 5.8µM* | 10µM* | 14µM*
C[C@H]1CN([C@@H](C)CO)C(=O)CCCn2nncc2CO[C@H]1CN(C)C(=O)Nc1cccc(Oc2ccccn2)c1 | 11 | -1% | -6% | . | -2% | -23%
